Results reported in ChEMBL document CHEMBL4296182, “CO-ADD screening of NIH NCI Diversity Set V”.
For part of these data: Potency and affinity values are given separately.

Columns and labels:
[1] = tested on: Staphylococcus aureus; test: Antibacterial activity against Staphylococcus aureus MRSA ATCC 43300 (CO-ADD:GP_020); MIC in CAMBH media using NBS plates, by Resazurin F(560/590); format: functional; settings: Concentration 20 uM, ASSAY_TEST Inhibition of Bacterial Growth, detection method Resazurin, Fluorescence (ex560/em590), MEDIA CAMHB, plate type 384well, CORNING #3640, time 18 hr
[2] = tested on: Acinetobacter baumannii; test: Antibacterial activity against Acinetobacter baumannii ATCC 19606 (CO-ADD:GN_034); MIC in CAMBH media using NBS plates, by Resazurin F(560/590); format: functional; settings: Concentration 20 uM, ASSAY_TEST Inhibition of Bacterial Growth, detection method Resazurin, Fluorescence (ex560/em590), MEDIA CAMHB, plate type 384well, CORNING #3640, time 18 hr
[3] = tested on: Escherichia coli; test: Antibacterial activity against Escherichia coli ATCC 25922 (CO-ADD:GN_001); MIC in CAMBH media using NBS plates, by Resazurin F(560/590); format: functional; settings: Concentration 20 uM, ASSAY_TEST Inhibition of Bacterial Growth, detection method Resazurin, Fluorescence (ex560/em590), MEDIA CAMHB, plate type 384well, CORNING #3640, time 18 hr
[4] = tested on: Klebsiella pneumoniae; settings: Concentration 20 uM; ASSAY_TEST Inhibition of Bacterial Growth; detection method Absorption (OD600); MEDIA CAMHB; plate type 384well; NBS; CORNING #3640; time 18 hr
[5] = tested on: Candida albicans; settings: 20 µM
[6] = tested on: Cryptococcus neoformans; settings: Concentration 20 uM; ASSAY_TEST Inhibition of Fungal Growth; detection method Resazurin; Absorption (OD600-OD570); plate type 384well; NBS; CORNING #3640

| SMILES | Inhibition [1] [%] | Inhibition [2] [%] | Inhibition [3] [%] | Inhibition [4] [%] | Inhibition [5] [%] | Inhibition [6] [%] |
| --- | --- | --- | --- | --- | --- | --- |
| CCC(C)Oc1nc2c(c(=O)n(C)c(=O)n2C)n1C (stereo not drawn) | -1.77 | -5.34 | 12.06 | 2.01 | 1.02 | -11.56 |
| Cc1cccnc1N=C(S)Nc1ncccc1C | 10.58 | 20.87 | 9.06 | 23.76 | 3.55 | -10.6 |
| CC(=O)OC1C=CCC2C(=O)c3cccc(O)c3C(O)C12 (stereo not drawn) | -1.42 | -10.27 | 6.95 | 7.69 | 6.66 | -16.38 |
| O=C(/C=C/c1cccnc1)/C=C/c1cccnc1 | 16.75 | 4.07 | 0.92 | 20.07 | 31.4 | -2.05 |
| CC(=O)Nc1ccc(OCCOc2ccc([N+](=O)[O-])cc2)cc1 | 16.53 | 7.01 | 2.93 | 10.72 | -1.95 | -16.57 |
| OCC1(CO)COC2(CCCC2)N1 | 5.01 | 0.7 | 4.05 | 19.67 | -1.93 | -8.24 |
| N#Cc1ncc(Cl)c2ccccc12 | -8.29 | -4.37 | -2.85 | 7.91 | 0.23 | -7.62 |
| O=C1OC(Cc2ccccc2)C(c2ccccc2)C1=O (stereo not drawn) | 9.75 | 11.9 | 6.23 | 14.26 | 6.87 | -15.19 |
| COc1cc2c(cc1OC)[N+]([O-])=C(c1ccccc1)C2=O | 11.49 | -5.23 | 9.41 | -2.97 | 13.8 | -4.84 |
| Nc1ncnc(N2CCOCC2)n1 | -3.61 | -4.78 | -0.51 | 0.72 | 2.01 | -5.84 |
| O=C1NC(=O)C(Cc2ccccc2)(c2cccnc2)N1 (stereo not drawn) | 33.81 | 2.65 | 15.22 | 9.85 | 7.24 | 16.94 |
| Cc1nc2ccccc2nc1NS(=O)(=O)c1ccc(N)cc1 | -35.57 | -9.78 | -4.56 | 7.2 | 4.92 | -5.27 |
| C=C(C)c1nc(Oc2ccccc2)nc(Oc2ccccc2)n1 | 19.07 | 6.26 | 6.34 | 11.06 | 0.6 | -9.97 |
| COc1cc(/N=N/c2cccc(S(N)(=O)=O)c2)c2ccccc2c1N | -2.34 | 3.92 | -3.15 | 14.2 | 0.44 | -17.61 |
| COC(=O)c1cncc(C)c1 | 18.5 | -13.2 | 14.23 | 15.45 | 0.39 | -1.27 |
| CNC(=O)Nc1ccc(S(N)(=O)=O)cc1 | -4.03 | 14.32 | -4.85 | 19.46 | 3.31 | 0.61 |
| Cc1cc(NC(=O)OC(C)C)ccc1-c1ccc(NC(=O)OC(C)C)cc1C | 6.05 | 1.04 | -21.51 | 2.57 | 2.22 | 33.06 |
| Cc1ccc(N2CCN(CC(O)COc3cccc(C)c3)CC2)cc1 (stereo not drawn) | 10.15 | -11.82 | 15.19 | 10.88 | -0.24 | -16.06 |
| Cc1ccc(-c2nc(-c3nccc4ccccc34)oc2-c2ccccc2)cc1 | 17.39 | 5.86 | 4.4 | 6.85 | 18.7 | -2.8 |

| SMILES | Inhibition [1] [%] | Inhibition [2] [%] | Inhibition [3] [%] | Inhibition [4] [%] | Inhibition [5] [%] | Inhibition [6] [%] |
| --- | --- | --- | --- | --- | --- | --- |
| N#Cc1cnn(-c2cccc(Cl)c2)c1-n1cccc1 | 7.59 | -21.29 | 14.62 | 3.39 | 9.39 | -16.73 |
| COc1cc(Cl)c(CC(=O)c2c[nH]c3ccccc23)cc1OC | -6.42 | 2.77 | -1.53 | 5.86 | 3.17 | -1.97 |
| NS(=O)(=O)c1ccc(Nc2ccccc2)c([N+](=O)[O-])c1 | 4.64 | 12.63 | -4.87 | 9.32 | 7.16 | -1 |
| Cc1c(O)ccc2c(O)c(NC(=O)c3ccc4c(c3)CCC(C)(C)O4)c(=O)oc12 [CYCLONOVOBIOCIC ACID] | 10.86 | 10.56 | -1.41 | 4.57 | 4.26 | -3.84 |
| C1CCC(NC2=NCCO2)CC1 | -4.28 | -18.87 | 9.63 | 6.74 | -0.27 | -10.7 |
| Cc1cc(NC(=O)Nc2cc(Cl)ccc2C)no1 | -16.99 | 4.24 | -3.34 | 4.74 | 19.4 | -2.52 |
| O=C(Nc1cccc(Cl)c1)Nc1nccs1 | 1.33 | -6.03 | 8.66 | 7.36 | 3.47 | -22.98 |
| Oc1ncnc(CN2CCCCC2)c1O | 7.4 | 1.82 | 7.79 | 2.35 | -1.92 | -11.85 |
| CN(C)CC1C2CCC(C2)C1O (stereo not drawn) | 7.18 | -12.67 | 8.84 | 23.62 | 0.82 | -7.67 |
| CCC12CCCN3CCc4c(n(c5ccccc45)C(O)(C(=O)OC)C1)C32 (stereo not drawn) | 7.39 | 9.61 | 2.09 | 11.45 | 0.39 | 5.96 |
| CC1CC(C)(C)NC2(CCCC2)N1 (stereo not drawn) | 12.12 | -5.32 | 5.91 | 11.32 | -0.15 | -4.43 |
| O=C(c1ccccc1)C1C(c2ccccc2)C1[N+](=O)[O-] (stereo not drawn) | 0.24 | 5.31 | -7.09 | 8.34 | 7.18 | -2.68 |
| COc1ccccc1N=NNc1ccccc1OC | 15.47 | -0.02 | 3.88 | 9.87 | 2.77 | -8.49 |
| Cc1ccc(NC(=O)Nc2c(Cl)cccc2Cl)cn1 | 20.25 | -2.44 | -14.35 | 6.22 | 3.4 | 18.5 |
| COc1ccc(C(=O)Oc2cccnc2O)cc1 | -4.34 | 16.28 | -5.51 | 12.02 | 4.27 | -4.22 |
| O=C(CCl)NC1(C(=O)O)CCCC1 | -0.81 | 16.39 | -6.53 | 9.23 | 6.58 | -2.6 |
| CSc1cccc(NC(=O)N2CCN(C)CC2)c1 | 0.63 | -10.8 | 6.03 | 6.8 | 3.78 | -18.46 |
| O=S1(=O)CCN(Cc2ccccn2)CC1 | 22.86 | 16.69 | 26.77 | 2.99 | 2.84 | 12.19 |
| Cc1cc(NC(=O)NC(=O)c2ccccc2NC(=O)C(C)N)ccc1Oc1ncc(Br)cn1.Cl (stereo not drawn) | 19.83 | -8.48 | 11.58 | 15.35 | -1.4 | -7.47 |
